TRHR PAM = allosteric enhancers of human TRH receptor. TRHR cells, fluo-8 calcium fluorescence, EC20 TRH enhancement. enhancement, % at 2 µM. 0.66% of 360,000 active; in the data active means enhancement above about 30%; further: 0% is about no effect
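TRHR-expressing cells loaded with fluo-8 calcium dye were read kinetically (ex 480/em 530) during compound addition, then stimulated with an EC20 of TRH (10 nM final). Enhancement of the Gq-mediated intracellular calcium response was scored.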
TRPML1 blocker = blocks the human TRPML1 channel; Q9GZU1; TRPML1-inducible cells, Ca2+ dye fluorescence, FDSS; active compounds read low; inhibition of EC80 agonist-evoked calcium signal; activity change, negative = inhibition, % (test concentration not listed); 0.02% of 390,000 active; AID 624415; in the data active means activity change below about -50%; inconclusive means between about -30% and that limit;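 further: stimulus is agonist 54-4 at its EC80 concentration; on the % scale 0 is the no-effect control and ±100 the full control effect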
Target sequence (Q9GZU1 whole entry, looked up): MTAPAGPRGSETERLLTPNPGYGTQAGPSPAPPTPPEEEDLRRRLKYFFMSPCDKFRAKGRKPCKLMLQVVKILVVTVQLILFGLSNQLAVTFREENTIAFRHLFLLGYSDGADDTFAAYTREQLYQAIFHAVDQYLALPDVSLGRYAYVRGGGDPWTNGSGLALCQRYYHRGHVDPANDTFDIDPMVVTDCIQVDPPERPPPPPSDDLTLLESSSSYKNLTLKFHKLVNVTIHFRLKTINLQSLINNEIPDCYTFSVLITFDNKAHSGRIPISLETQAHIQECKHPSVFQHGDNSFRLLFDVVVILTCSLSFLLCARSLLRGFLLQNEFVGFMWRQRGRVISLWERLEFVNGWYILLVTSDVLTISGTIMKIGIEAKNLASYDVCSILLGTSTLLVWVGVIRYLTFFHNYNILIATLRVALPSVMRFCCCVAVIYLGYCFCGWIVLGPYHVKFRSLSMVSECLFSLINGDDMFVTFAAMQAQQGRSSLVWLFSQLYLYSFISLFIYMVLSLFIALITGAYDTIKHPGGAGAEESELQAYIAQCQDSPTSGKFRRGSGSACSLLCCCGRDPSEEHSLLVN
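Tet-induced TRPML1-DL cells loaded with Ca8 no-wash calcium dye were read kinetically on FDSS. Compound addition was followed by EC80 agonist 54-4 (4 uM final); inhibition was read over 110 s.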
TRPV1 ag = human TRPV1 agonism; 0.19% of 320,000 active; activation, % at 8.33 µM; Q8NER1; AID 540275; TRPV1-expressing cells, Fluo-8 calcium influx, agonist mode; in the data active means activation above about 80%; inconclusive means between about 30% and that limit; further: 0% is about no effect
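Cells expressing TRPV1 were dye-loaded with Fluo-8 and read kinetically: 10 s baseline, 3 min after compound (agonist portion), then 2 min after EC20 capsaicin (allosteric enhancer portion). Calcium-bound dye fluorescence at 480/520 nm.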
TRPV1 PAM = human TRPV1 potentiation | Q8NER1 | TRPV1-expressing cells, Fluo-8 calcium influx, capsaicin EC20 potentiation | potentiation, % at 8.33 µM | 0.02% of 320,000 active; in the data active means potentiation above about 80%; inconclusive means between about 30% and that limit; further: 0% is about no effect
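TRPV1-expressing cells were cultured overnight at 35.5C and loaded with Fluo-8 calcium dye for 40 to 90 min at room temperature. After a 10 s baseline, compound was added and calcium influx was read kinetically for 3 min (ex 480/em 520 nm).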
TRPML1 ag = activates the human TRPML1 channel; Q9GZU1; TRPML1-expressing cells, Ca2+ dye fluorescence, FDSS; activation, % (test concentration not listed); 0.12% of 410,000 active; AID 624414; in the data active means activation above about 50%; inconclusive means mostly about 30% to 49%; further: 0% is about no effect
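Kinetic FDSS Ca2+ read in Tet-induced TRPML1-DL cells (ABD Ca8 dye plus quencher, 45-90 min RT loading): baseline, then compound, then 110 s agonist window; EC80 agonist 54-4 at 4uM final added afterwards for a 110 s antagonist window.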
TRHR ag = activates the human TRH receptor | 0.18% of 360,000 active | P34981 | TRHR cells, calcium flux fluo-8, FDSS agonist mode | activation, % at 2 µM; in the data active means activation above about 30%; further: 0% is about no effect
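Read-out: compound-evoked intracellular calcium rise in TRHR cells, fluo-8 dye, kinetic FDSS fluorescence at 1 s/cycle following a 10-cycle baseline. Cells cultured overnight before dye loading (30 min–1.5 h, RT).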
* hit, by the source's call; ? = inconclusive; · = no result shown; ! = not active in a repeat. Hits are enriched below; roughly 0.99% of the tested compounds scored in any of these assays.

SMILES | TRHR PAM | TRPML1 blocker | TRPV1 ag | TRPV1 PAM | TRPML1 ag | TRHR ag
N#C/C(=C\c1ccc(N2CCOCC2)o1)c1ccccc1 | 4.6 | 8.0 | 4.9 | 3.5 | 4.8 | -1.6
Cc1ccc(NC(=O)c2oc3ccccc3c2NC(=O)C2CC2)cc1 | -3.4 | -5.6 | ? | 8.6 | 1.0 | 0.3
Cc1ccc(-n2ncc(C(=O)N3CCN(C4CCCCC4)CC3)c2C2CCN(C(=O)OC(C)(C)C)CC2)cc1C | -4.1 | -15.3 | · | · | 69.2* | -0.4
CCOc1ccc(C(=O)Nc2cccc(-n3cnnn3)c2)cc1OCC | 1.7 | 6.2 | -1.8 | -9.3 | 0.5 | -0.1
CCCCn1c(N)c(N(CC)C(=O)C2CCCC2)c(=O)[nH]c1=O | 36.5* | 18.1 | 0.1 | -2.6 | -0.9 | 0.2
N#Cc1ccc(NC(=O)Nc2cccc(C#N)c2)cc1 | 3.6 | 4.4 | ? | -19.7 | 1.0 | 3.0
CC(=O)c1c(C)[nH]c2ccc(OCC(O)CNCCc3ccccc3)cc12 (stereo not given) | · | · | · | · | 0.7 | ·
Cc1cc(C)c2nc(-c3cccc(Cl)c3)c(C)c(C(=O)N3CCOCC3)c2c1 | 32.7* | -5.5 | -8.9 | -28.1 | -0.4 | 0.2
Cc1ccc(C(=O)OCc2cc3ccccc3[nH]c2=O)cc1 | 37.7* | 4.5 | 13.0 | 4.0 | 1.3 | -0.2
COc1ccc(/C=C/C(=O)N2c3ccccc3Sc3ccc(C(F)(F)F)cc32)cc1 | 33.5* | 8.6 | 12.6 | -4.0 | 1.0 | 0.3
CCCOc1ccc(C(=O)NNC(=S)NC(=O)c2cccs2)cc1 | -2.3 | -7.2 | 10.2 | 4.3 | 53.4* | 13.4
CCCCc1nn2c(=O)cc(COC(=O)c3cccc(NC(=O)CCc4ccccc4)c3)nc2s1 | -3.2 | -13.6 | · | · | -0.8 | 0.8
COc1ccc2nc(N3CCCCC3)c(C#N)cc2c1 | 16.0 | -11.6 | -0.7 | 6.8 | 61.9* | -0.2
O=c1oc2ccc3ccccc3c2cc1-c1nnc(Nc2ccccc2F)s1 | 5.0 | -0.3 | · | · | 0.5 | 2.6
O=C(CSc1ncc(-c2ccccc2)nn1)NCc1ccco1 | 8.5 | 12.4 | 0.1 | 6.1 | -0.5 | 0.2
CC1CCCC(NC(=O)COC(=O)c2ccccc2Sc2ccccc2C#N)C1C (stereo not given) | 30.2* | -9.3 | 2.4 | -6.3 | 1.1 | -0.2
COc1ccc(-c2nc3ccc(NC(=O)CO)cc3c(=O)n2Cc2cccc(Cl)c2)cc1COc1ccc(NC(C)=O)cc1 | · | · | · | · | -0.2 | ·
OC(C[n+]1cccc(Br)c1)c1ccccc1 (stereo not given) | · | · | · | · | -0.2 | ·
O=C1CSC(=S)N1/N=C/c1cc(Br)c(O)c(Br)c1 | 31.7* | -13.3 | ? | -11.4 | 58.9* | 160.1*
Cn1nccc1C(=O)NC1CCCc2c1cnn2-c1ccc(C(C)(C)C)cc1 (stereo not given) | -1.6 | 33.9 | 81.0* | 4.3 | -0.4 | 0.8
Cc1ccc(Nc2nc(Nc3ccc(Cl)cc3)nc(N3CCOCC3)n2)cc1 | · | · | · | · | -0.3 | ·
NC(=O)c1oc2ccccc2c1NC(=O)CN1CCCCC1 | -7.9 | -12.1 | 4.1 | -10.0 | 2.4 | 0.2
COc1ccc(NC(=O)C2CCCN(S(=O)(=O)c3ccc4[nH]c(=O)ccc4c3)C2)cc1OC (stereo not given) | 38.9*! | -11.1 | -3.2 | -8.0 | -0.2 | 0.0
CCOC(=O)c1ccccc1NC(=O)COC(=O)C(CC(C)C)NC(N)=O (stereo not given) | 40.5* | -9.1 | 3.5 | 2.8 | 0.3 | -0.8
CCOC(=O)C1CCCN(C(=O)c2cc3cc(Br)ccc3oc2=O)C1 (stereo not given) | 30.7* | -5.9 | 10.1 | -10.0 | -0.5 | -2.1
SMILES | TRHR PAM | TRPML1 blocker | TRPV1 ag | TRPV1 PAM | TRPML1 ag | TRHR ag
C=CCN1CC[C@@H](O)C(=C)S1(=O)=O | · | · | · | · | -0.4 | ·
COc1cc(/C=C2\SC(=S)N(NC(=O)c3ccccc3O)C2=O)ccc1O | 9.6 | 3.7 | -0.2 | 11.7 | 13.2 | -0.6
Cc1cc(C(=O)NCCC2=CCCCC2)ccc1[N+](=O)[O-] | 0.6 | 9.6 | 83.3* | -22.3 | 0.2 | -1.8
COC(=O)c1cc2occc2n1CC(=O)Nc1cccc(SC)c1 | 4.0 | 11.8 | · | · | -0.4 | 0.0
O=C(N1CCOCC1)C12CC3CC(C1)CC(n1cnc(Cl)n1)(C3)C2 | 32.5* | 35.2 | 0.9 | -8.9 | 1.2 | -0.1
O=S1(=O)CCO[C@H]2CCCC[C@@H]2N1Cc1ccc(Cl)cc1 | · | · | · | · | -1.1 | ·
CNC(=O)c1c(NC(=O)c2ccc(S(=O)(=O)N3CCCC3)cc2)sc2c1CCN(C(C)C)C2 | 3.2 | · | 22.5 | 1.5 | · | 46.5*
COc1ccc(/C=C/C(=O)C2CC2)cc1Cn1nc(C)c([N+](=O)[O-])c1C | 37.5* | 5.3 | 29.2 | -5.2 | 2.2 | -0.7
CN1/C(=C\C=C(/C#N)C(=O)Nc2ccc(Cl)cc2)C(C)(C)c2ccccc21 | 7.5 | -1.9 | ? | -6.5 | 23.6 | 46.0*
COc1ccc2cc3cc(C(=O)NCc4ccco4)oc3nc2c1 | -1.5 | 7.2 | 0.6 | 9.5 | 0.5 | -0.2
COC(=O)c1c(C(=O)OC)c(-c2ccccc2)n2c1CS(=O)C2 (stereo not given) | 4.6 | 34.4 | -6.8 | 91.5* | 0.5 | -0.6
COc1ccc(Cn2nc(-c3ccccc3)c(N3CCCCC3)cc2=O)cc1 | -1.6 | 1.4 | 85.0* | 14.2 | 1.4 | 2.6
Cc1cc(C)cc(Nc2cc(C(=O)NC3CCC(C)CC3)c3ccccc3n2)c1 (stereo not given) | 33.1* | 4.4 | · | · | 0.6 | 0.4
CCOCCCn1c(=S)[nH]c2cc(C(=O)NCCCN(CC)CC)ccc2c1=O | 3.3 | 2.4 | 4.4 | 105.3* | -0.6 | 0.1
CCOC(=O)N1CCN(C(=O)c2ccc3c(c2)ncn3C2CCCC2)CC1 | 34.5* | 16.4 | -1.4 | 3.6 | -0.5 | -0.5
O=C(NCc1cccnc1)[C@@H]1CC=C[C@@H]2CCN(C3CCCCC3)C(=O)[C@@H]21 | · | · | · | · | -1.2 | ·
Cc1cccc2c(C(O)c3cn(C)c4ccccc34)c[nH]c12 (stereo not given) | · | · | · | · | 1.4 | ·
CCCN1C(=O)/C(=C/c2ccc(OCC(=O)OCC)cc2)NC1=S | 0.2 | 5.7 | 12.9 | -9.0 | 0.6 | 0.8
CCOC(=O)N1CCN(C(=O)c2c(C)nn(-c3cccc(C)c3)c2-n2cccc2)CC1 | -0.5 | -16.3 | · | · | -0.3 | -0.5
CCCC(=O)N1CCN(c2nc(CC(C)C)c3c(c2C#N)CCC3)CC1 | 1.0 | 28.7 | 83.2* | -22.7 | 2.2 | 0.0
CCCCOc1ccc(CC(=O)NOC)cc1 | · | · | · | · | -0.9 | ·
